Compound activity from PubChem.
Rows were chosen to be rich in hits. Some 27% of all compounds tested hit in one or more screens of this group.
Cav3 T inh: human Cav3.2 channel inhibition, primary screen; O95180; Cav3.2-expressing cells, Fluo-4 calcium fluorescence FDSS; hits give low values; B-score at 10 µM; actives 4% (n = 100,000); AID 449739;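 active means single-dose well whose peak fluorescence ratio is a statistical outlier from its plate by either plate-standardised score or position-corrected B-score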
CYP2C9 activ: activators of human CYP2C9. P11712. recombinant CYP2C9, luciferin-H conversion, luminescence; hits give high values; factor 1 = untreated enzyme, 0 = blocked. activation factor at 5 µM. actives 1.4% (n = 96,000). AID 1024;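 active means activation factor of 2 or more for CYP2C9 at a 5 µM dose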;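 further: 0 = sulfaphenazole-blocked wells and 1 = vehicle-only wells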
CYP2C19 act: cytochrome P450 2C19 (human) activation | recombinant CYP2C19, luciferin-H EGE luminescence; hits give high values; 0 = fully inhibited enzyme, 1 = untreated enzyme | activation factor at 5 µM | 96,000 tested, under 10 active;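 active means activation factor of at least 2 at 5 µM in the primary screen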;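 further: 0 = wells with 2.5 mM tranylcypromine and 1 = vehicle-only wells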
Target sequence (P33261 whole entry, looked up): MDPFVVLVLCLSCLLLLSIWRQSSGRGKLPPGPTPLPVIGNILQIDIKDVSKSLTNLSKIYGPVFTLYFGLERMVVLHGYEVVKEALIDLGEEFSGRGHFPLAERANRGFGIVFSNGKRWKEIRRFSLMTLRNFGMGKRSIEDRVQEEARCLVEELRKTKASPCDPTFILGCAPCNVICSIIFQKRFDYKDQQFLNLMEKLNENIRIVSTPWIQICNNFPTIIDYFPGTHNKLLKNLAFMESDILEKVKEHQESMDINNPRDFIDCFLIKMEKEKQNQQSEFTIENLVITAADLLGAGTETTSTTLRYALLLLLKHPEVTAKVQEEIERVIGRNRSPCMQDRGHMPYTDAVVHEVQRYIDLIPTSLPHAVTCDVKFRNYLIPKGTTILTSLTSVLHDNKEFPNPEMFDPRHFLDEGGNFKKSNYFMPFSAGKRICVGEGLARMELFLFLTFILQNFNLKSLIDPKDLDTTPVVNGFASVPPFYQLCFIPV
Pyk2 oligo antag: Pyk2 (human) oligomerization antagonism; Q14289; Q293 cells, Pyk2 FERM NanoBiT luminescence; hits give low values; z-score (the deposit names both 25 µM and 10 µM); actives 0.83% (n = 99,000);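 active means Z-score of -3 or lower, scaled per plate to the spread of control and sample wells; inactive means z-score above -3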;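 further: negative z-score means lost luminescence so less FERM oligomerization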
CYP2C19 inh: human CYP2C19 inhibition; P33261; CYP2C19 Supersomes, luciferin-H EGE luminescence, 30 min; inhibition, % at 5 µM; actives 21% (n = 96,000);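 active means CYP2C19 inhibition above a set limit at 5 µM in the primary screen, cut at about 50% in these data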;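 further: plate controls were negative control wells for no effect and 2.5 mM tranylcypromine positive control for full effect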
CYP2C9 inh: human CYP2C9 inhibition; CYP2C9 Supersomes, luciferin-H conversion, luminescence; P11712; actives 20% (n = 96,000); inhibition, % at 5 µM;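 active means blocking of liver enzyme CYP2C9 beyond about 50% at 5 µM, limit read from the data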
An asterisk follows results filed as active; . = no result shown.

SMILES | Cav3 T inh | CYP2C9 activ | CYP2C19 act | Pyk2 oligo antag | CYP2C19 inh | CYP2C9 inh
CCCc1cc(=O)[nH]c(SCC(=O)N(Cc2ccccc2)C(C)C)n1 | 0.85 | 0.2 | 0.3 | -0.26 | 68* | 85*
Oc1ccc(Cl)cc1-c1cc(-c2ccccc2)n[nH]1 | 0.017 | 0.9 | 0.5 | . | 51* | 14
COc1ccc(N(C(=O)Cn2nnc3ccccc32)C(C(=O)NCc2ccco2)c2cccnc2)cc1 (stereo not drawn) | 0.0035 | 0.9 | 0.2 | -0.52 | 78* | 7
CCn1c2ccccc2c2cc(NC(=O)CSc3nnc(-c4cccc(F)c4)o3)ccc21 | 0.15 | 0.3 | 0.1 | 1.6 | 91* | 70*
O=C(C1CCCCC1)N1CCN=C1SCc1cccnc1 | 0.74 | 0.5 | 0 | . | 95* | 46
CC(C)c1cc(=O)oc2c3c4c(cc12)CCCN4CCC3 | -3.9* | 0.9 | 0.1 | 2.5 | 87* | 13
O=C(O)CCNS(=O)(=O)c1ccccc1 | -0.18 | 0.9 | 1 | -0.36 | 3 | 6
COC(=O)c1ccccc1NC(=O)CN(C)S(=O)(=O)c1cc(C)ccc1OC | -1.4 | 0.3 | 0.1 | -0.08 | 94* | 67*
Cc1nnc(NC(=O)CCC(=O)NCc2ccco2)s1 | 0.021 | 1 | 0.9 | 0.67 | 6 | 1
O=C(CN1C(=O)c2ccccc2S1(=O)=O)c1ccccc1 | 0.079 | 0.8 | 0.8 | 0.58 | 19 | 23
COc1cc(Nc2nnc(C)s2)c(Cl)cc1Cl | -0.3 | 0.9 | 0.8 | -0.52 | 21 | 9
Cc1ccc[n+](C(C)C(=O)Nc2ccc(C)c([N+](=O)[O-])c2)c1 (stereo not drawn) | 0.21 | 1.2 | 1.1 | 0.91 | -15 | -20
CCOC(=O)C1CCCN(c2c(NCCN3CCCCC3C)c(=O)c2=O)C1 (stereo not drawn) | 1.1 | 0.9 | 1.1 | . | -11 | 14
O=S(=O)(Nc1nc2ccccc2nc1NCc1ccco1)c1cccs1 | -1.4 | 0.2 | 1.1 | 1.9 | -7 | 78*
Cc1nc2ncnn2c(C)c1CCC(=O)NCc1ccccc1 | 0.19 | 1 | 1 | 0.78 | -3 | 4
Cc1ccc(C2CC(C(F)F)n3ncc(C(=O)Nc4cnn(Cc5ccccc5C)c4)c3N2)cc1 (stereo not drawn) | -0.054 | 0.4 | 0.9 | -0.65 | 8 | 62*
CCOC(=O)C1NC(=O)CC1c1ccccc1 (stereo not drawn) | 1.1 | 1 | 1 | 0.43 | -3 | -1
COC(=O)CC1Oc2ccccc2N(Cc2ccccc2)C1=O (stereo not drawn) | -1.1 | 0.5 | 0.1 | . | 90* | 55*
Cc1cccc(NC(=O)Cn2c(=O)oc3ccccc32)c1 | -0.15 | 0.9 | 0.4 | -0.18 | 58* | 6
CCOc1ccccc1NC(=O)N1CCCC1C(=O)Nc1ccc(NC(C)=O)cc1 (stereo not drawn) | 0.1 | 0.8 | 0.9 | 0.4 | 7 | 21
COC(=O)c1cc(Br)c(=O)n(CCN2CCOCC2)c1 | 0.83 | 0.9 | 0.9 | 0.55 | 8 | 10
CCN1C(=O)C2(Nc3ccccc3-c3nc4ccccc4n32)c2cc(OC)ccc21 (stereo not drawn) | . | 0.3 | 0.7 | -2.9 | 34 | 69*
N#Cc1nc(COc2ccc(Br)cc2)oc1N1CCCCCC1 | -2.2 | 0.6 | 0.8 | . | 21 | 42
CS(=O)(=O)N(Cc1ccccc1)c1ccc(C(=O)N2CCOCC2)cc1 | 0.31 | 0.7 | 0.9 | 0.73 | 8 | 27
CCCN(C(=O)Cn1ncc2c(=O)oc3ccccc3c21)c1cccc(C)c1 | 0.77 | 0.4 | 0.6 | -0.56 | 36 | 60*
SMILES | Cav3 T inh | CYP2C9 activ | CYP2C19 act | Pyk2 oligo antag | CYP2C19 inh | CYP2C9 inh
CCOc1ccc(S(=O)(=O)Nc2cc(OC)c(OC)cc2C(=O)O)cc1 | 0.94 | 0.3 | 0.7 | 0.99 | 32 | 73*
CCc1c(C)nc2cc(-c3cc(OC)cc(OC)c3)nn2c1N1CCN(CCN2CCOCC2)CC1 | 0.67 | . | . | -0.09 | . | .
Clc1ccc(NCc2nncn2-c2ccccc2)cc1 | 0.095 | 0.7 | 0 | -0.21 | 98* | 26
CCCCOC(=O)c1c(C)oc2ccc(NS(=O)(=O)c3ccc4c5c(cccc35)C(=O)N4)cc12 | -5.8* | 0 | 0.3 | -2.1 | 66* | 96*
CC(=O)Nc1nc(C)nc(-c2ccccc2)c1C(C)=O | 0.18 | 1.1 | 1.1 | 0.1 | -9 | -6
CCCCC(=O)Nc1cccc(NC(=O)c2ccc(Br)o2)c1 | -0.3 | 0.1 | 0.3 | -0.17 | 70* | 93*
Cc1nc2c(C(=O)N3CCOCC3)cnn2c(C)c1Cc1cccc(Cl)c1 | . | 0.8 | 0.7 | . | 31 | 24
CCC1CC2CC(NC(C)=O)C1C2 (stereo not drawn) | -0.06 | 1.1 | 1.1 | -0.13 | -6 | -8
CN1C(=O)C2(C(C#N)=C(N)Oc3c2oc(CO)cc3=O)c2ccccc21 (stereo not drawn) | 0.26 | 1.1 | 1.1 | 0.78 | -12 | -7
O=C(N1CCOCC1)C1(c2ccc(Cl)cc2)CCCC1 | -0.81 | 1 | 0.1 | -0.37 | 88* | -4
CCOC(=O)c1[nH]cc(-c2ccccc2)c1N1CCOCC1 | -1.1 | 0.7 | 0.1 | -0.09 | 93* | 31
COc1ccc(/C=C2/SC(c3ccc(C)cc3)=NC2=O)cc1OC | -2.6 | 0.4 | 0.6 | -1.1 | 41 | 61*
O=C(O)CSCC(=O)Nc1ccc(C2CCCCC2)cc1 | 0.11 | 0.4 | 1 | -0.41 | 3 | 64*
COC(=O)CCC(=O)N1CCc2cc(S(=O)(=O)N3CCc4ccccc43)ccc21 | . | 0.8 | 0.9 | 1.4 | 12 | 15
COc1cccc(OCc2cc(C3Nc4ccccc4C(=O)N3Cc3ccco3)ccc2OC)c1 (stereo not drawn) | -0.59 | . | . | -1 | . | .
COc1ccc(N2C(=O)C3CCCN3C2c2ccccc2Cl)cc1 (stereo not drawn) | 0.42 | 0.6 | 0.7 | . | 34 | 38
CC1=CC(C)(C)N(S(=O)(=O)c2ccc(F)cc2)c2ccccc21 | -4.2 | 0.5 | 0.4 | -0.5 | 58* | 46
CCOC(=O)c1ccc(NC(=S)NC2CC(C)(C)NC(C)(C)C2)cc1 | -2.3 | 1.1 | 0.6 | 0.29 | 37 | -14
O=C(CSc1nc2ccccc2[nH]1)c1ccco1 | . | 0.6 | 0.3 | -0.88 | 65* | 39
Cc1ccc(-c2nc3ccccc3o2)cc1NC(=S)NC(=O)c1cccs1 | -0.41 | 0.8 | 1.1 | -2.4 | -15 | 16
COc1ccc(S(=O)(=O)N(CCc2ccccc2)CC(=O)O)cc1 | 0.51 | 0.4 | 0.5 | 0.87 | 53* | 65*
COc1ccc(S(=O)(=O)Cc2ccc(C(=O)NCCc3ccc(S(N)(=O)=O)cc3)o2)cc1 | 0.37 | 0.6 | 1 | . | 2 | 44
COc1cccc(CN(C(=O)Cc2c[nH]c3ccccc23)C(C(=O)NC2CCCCC2)c2cccs2)c1 (stereo not drawn) | -6.6* | 0 | 0.1 | -1.8 | 94* | 98*
COc1ccc([C@@H]2C=C(C(=O)O)O[C@H](OCCCCO)C2)cc1 | -0.019 | . | . | . | . | .
Cc1ccc(CCNC(=O)C2CCCN(C(=O)c3cc4sccc4n3C)C2)cc1 (stereo not drawn) | -4.8* | 0.6 | 0.7 | -0.43 | 28 | 42
Fc1cccc(C2CC(c3cccc(Br)c3)Nc3nnnn32)c1 (stereo not drawn) | -1.6 | 0.1 | 0 | -0.35 | 95* | 95*
